# Assay outcomes (PubChem BioAssay)
# This is one part of a sample in which hits are shown more often than they occur.
# PD-1 reversal – activators reversing PD-1 mediated T-cell inhibition. primary human CD4 T cells, PD-L1 beads, CellTiter-Glo 96 h. activation, % (test concentration not listed). 29,000 tested, under 10 active. AID 2316; call rule not given here;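 note: 0% = median vehicle wells and 100% = positive control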
# STK33 inh – blocks human STK33 kinase activity. Q9BYT3. ADP-Glo luminescence, MBP substrate. inhibition, % at 12.5 µM. hit rate 0.44% among 27,000. AID 2322; in the data active = inhibition above about 20%
# Target sequence (Q9BYT3 whole entry, looked up): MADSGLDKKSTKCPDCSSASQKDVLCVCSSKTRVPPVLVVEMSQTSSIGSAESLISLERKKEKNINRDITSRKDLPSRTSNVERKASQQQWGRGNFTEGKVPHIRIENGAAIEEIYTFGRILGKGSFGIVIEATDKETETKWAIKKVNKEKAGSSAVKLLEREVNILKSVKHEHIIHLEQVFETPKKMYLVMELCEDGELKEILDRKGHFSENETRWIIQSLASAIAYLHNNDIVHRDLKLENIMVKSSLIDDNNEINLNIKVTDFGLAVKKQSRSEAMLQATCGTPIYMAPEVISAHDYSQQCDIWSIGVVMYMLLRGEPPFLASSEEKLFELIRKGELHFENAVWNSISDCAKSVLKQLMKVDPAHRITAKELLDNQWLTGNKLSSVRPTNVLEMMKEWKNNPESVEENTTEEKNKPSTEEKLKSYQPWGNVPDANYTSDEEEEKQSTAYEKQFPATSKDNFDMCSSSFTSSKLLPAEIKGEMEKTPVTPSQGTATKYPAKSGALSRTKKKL
# NOMO-1 viab – STK33 inhibitor candidate reducing NOMO-1 cell viability | NOMO-1 AML viability, CellTiter-Glo luminescence, 72 h | inhibition, % (no concentration beside the values) | hit rate 7.5% among 37,000 | AID 2330; in the data active = inhibition above about 80%
# An asterisk follows results filed as active; . = no result given.
SMILES,PD-1 reversal,STK33 inh,NOMO-1 viab
O=C(Nc1ccc(OCc2nc3ccccc3s2)cc1)c1cccc(I)c1,.,-1.5,105.5*
COc1ccc(CCNC(=O)c2cc(-c3cccnc3)nc3c(Cl)cccc23)cc1OC,-2.9,-0.3,3.9
CCOC(=O)c1c(NC(=O)c2ccc(NS(C)(=O)=O)cc2)sc2c1CCCC2,-0.2,4.5,5.9
C[C@@H]1CN([C@H](C)CO)C(=O)Cc2cc(NS(=O)(=O)c3ccc(F)cc3)ccc2O[C@@H]1CN(C)Cc1ccc2c(c1)OCO2,-0.3,0.4,18.2
C[C@H]1CN([C@@H](C)CO)C(=O)Cc2cc(NC(=O)Nc3cccc4ccccc34)ccc2O[C@@H]1CN(C)Cc1ccc(Oc2ccccc2)cc1,0.6,8.7,116.2*
COc1ccc(CN(C)C[C@H]2Oc3c(NC(=O)Nc4ccc(C(F)(F)F)cc4)cccc3C(=O)N([C@@H](C)CO)C[C@H]2C)cc1,.,.,49.9
Cc1ccccc1NC(=O)CSc1ncnc2scc(-c3ccc(Cl)cc3)c12,-2.4,0.5,-5.2
Cc1noc(C)c1S(=O)(=O)Nc1cccc2c1O[C@H](CN(C)Cc1ccc(C(=O)Nc3ccccc3N)cc1)[C@H](C)CN([C@H](C)CO)C2=O,0.1,.,117.6*
C[C@H](CO)N1C[C@H](C)[C@H](CN(C)Cc2ccncc2)Oc2ccc(NC(=O)Nc3cccc4ccccc34)cc2C1=O,3.8,-1.0,98.0*
C[C@@H]1CN([C@H](C)CO)C(=O)c2cc(NS(=O)(=O)c3ccccc3)ccc2O[C@@H]1CN(C)Cc1ccc(-c2ccccc2)cc1,-0.1,.,121.3*
O=C(CCC(=O)N(Cc1ccccc1)Cc1ccccc1)Nc1ccc(F)cc1,-1.6,.,29.6
O=c1c(=O)n2c(nn1CN1CCOCC1)sc1ccccc12,4.1,.,-9.1
COc1ccc(C2OCC3C2CO[C@H]3c2ccc(OC)c(OC)c2)cc1OC (stereo partly specified),1.6,0.0,2.6
C[C@@H]1CN([C@H](C)CO)C(=O)c2cc(NC(=O)Nc3ccc(C(F)(F)F)cc3)ccc2O[C@H]1CN(C)C(=O)Nc1ccc(C(F)(F)F)cc1,-3.8,.,108.6*
C[C@@H]1CCCCO[C@H](CN(C)Cc2ccc(Cl)c(Cl)c2)[C@@H](C)CN([C@H](C)CO)C(=O)c2cc(NS(=O)(=O)c3cccs3)ccc2O1,.,-1.7,61.0
CCc1ccccc1NC(=O)Cn1c(-c2nonc2N)nc2ccccc21,.,6.5,21.4
C[C@@H]1CN([C@@H](C)CO)C(=O)Cc2cc(NS(=O)(=O)c3ccc(Cl)cc3)ccc2O[C@@H]1CN(C)Cc1ccc(Cl)c(Cl)c1,-1.6,0.6,123.8*
Cc1cc(=O)[nH]c(Nc2nc(C)c3cccc(C)c3n2)n1,-8.1,-0.9,130.2*
Cc1ccc(C2=NNC(=O)C(c3cn(CCC#N)c4ccccc34)C2)cc1 (stereo unspecified),-2.3,6.3,20.8
COc1ccc2c(=S)c(-c3cc4ccccc4o3)c(C)oc2c1,2.3,3.9,6.9
Cc1ccc(CC(c2nc3ccccc3[nH]2)C(C)c2nc3ccccc3[nH]2)cc1 (stereo unspecified),.,3.4,90.9*
C=CC1CN(C=O)CCC1CCC(=O)c1ccnc2ccccc12 (stereo unspecified),.,-2.8,.
O=C(Nc1ccccc1C(=O)O)OCC1c2ccccc2-c2ccccc21,5.9,-11.5,17.9
CCc1c(O)nc(SCC(=O)Nc2ccc(Cl)cc2Cl)n(-c2ccccc2)c1=O,1.2,-6.9,7.7
O=C(O)CCNC(=O)c1ccco1,0.8,.,19.3
SMILES,PD-1 reversal,STK33 inh,NOMO-1 viab
C[C@@H]1CN([C@H](C)CO)C(=O)c2cc(NS(=O)(=O)c3cccs3)ccc2O[C@H]1CN(C)Cc1ccc(-c2ccccc2)cc1,.,.,20.4
CCOC(=O)c1c(CNc2cccc(C(N)=O)c2)n(C)c2cc(Br)c(OC(C)=O)cc12,-1.6,.,56.4
COc1ccc(NC(=O)CSc2nc3c(cc2C#N)CCCCC3)cc1,-1.2,4.2,10.1
O=C(/C=C/c1ccccc1)Oc1ccc2ccccc2c1,0.0,.,23.0
Cc1cccc(OCC(=O)Nc2cccc(-c3nc4ccccc4[nH]3)c2)c1C,-0.1,2.8,62.3
O=C1N=c2ccccc2=N/C1=N\C(=S)Nc1ccccc1,-3.0,.,121.8*
C[C@@H]1CN([C@@H](C)CO)C(=O)Cc2cc(NS(=O)(=O)c3ccc(F)cc3)ccc2O[C@@H]1CN(C)Cc1ccc(Cl)c(Cl)c1,.,4.6,95.8*
Cc1ccc(S(=O)(=O)Nc2cccc3c2O[C@H](CN(C)Cc2ccc(C(=O)Nc4ccccc4N)cc2)[C@H](C)CN([C@H](C)CO)C3=O)cc1,-0.6,.,128.6*
Cc1cc(C)c(OCC(=O)Nc2ccc3oc(-c4cncc(Br)c4)nc3c2)c(Cl)c1,0.7,4.0,-12.4
C[C@H](CO)N1C[C@H](C)[C@H](CN(C)Cc2ccc(C(=O)Nc3ccccc3N)cc2)Oc2ccc(NC(=O)Nc3ccc4c(c3)OCO4)cc2CC1=O,-4.8,.,126.9*
Cn1c(SCC(=O)Nc2ccc3c(c2)oc2ccccc23)nc2ccccc2c1=O,2.4,1.6,33.2
COc1ccccc1NC(=O)c1ccc(C(C)(C)C)cc1,-3.5,-1.5,43.7
COc1ccc(-c2cc(C(F)(F)F)nc(SCC(=O)Nc3ccc4c(c3)CCC4)n2)cc1OC,.,2.1,71.0
